Source: PubChem BioAssay (National Center for Advancing Translational Sciences (NCATS))
The list is not random: actives were taken first. Their share in the collection is about 2.4%.
POLI inh: DNA polymerase iota (human) inhibition | Q9UNA4 | Pol iota fluorescent replication assay, 10 min | Potency, µM (series often up to 115 µM), most hits filed as inhibitors | 390,000 compounds, 1% hits
Target sequence (Q9UNA4 whole entry, looked up): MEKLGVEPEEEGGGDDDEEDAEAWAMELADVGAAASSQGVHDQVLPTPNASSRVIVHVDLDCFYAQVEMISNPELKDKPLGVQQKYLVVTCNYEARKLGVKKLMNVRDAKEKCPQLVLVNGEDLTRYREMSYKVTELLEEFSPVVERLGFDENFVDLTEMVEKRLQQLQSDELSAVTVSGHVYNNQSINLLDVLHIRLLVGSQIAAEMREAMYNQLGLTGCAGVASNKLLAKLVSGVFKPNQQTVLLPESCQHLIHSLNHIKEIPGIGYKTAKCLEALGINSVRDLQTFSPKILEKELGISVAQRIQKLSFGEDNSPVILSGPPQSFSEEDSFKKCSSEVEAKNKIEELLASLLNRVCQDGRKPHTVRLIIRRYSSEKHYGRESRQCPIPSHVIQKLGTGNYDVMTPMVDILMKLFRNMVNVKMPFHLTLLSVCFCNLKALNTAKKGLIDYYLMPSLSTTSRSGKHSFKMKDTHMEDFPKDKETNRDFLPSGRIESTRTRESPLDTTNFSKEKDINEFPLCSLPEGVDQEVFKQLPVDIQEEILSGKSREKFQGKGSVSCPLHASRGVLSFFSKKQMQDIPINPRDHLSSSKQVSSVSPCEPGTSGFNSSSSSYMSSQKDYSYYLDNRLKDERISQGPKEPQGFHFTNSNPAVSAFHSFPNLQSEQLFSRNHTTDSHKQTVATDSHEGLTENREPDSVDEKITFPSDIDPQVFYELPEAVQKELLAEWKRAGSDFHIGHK
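Fluorescent replication assay read twice, at 0 min and 10 min after adding 50 nM (final) substrate. Enzyme (10 nM) and compounds were first incubated 15 min at room temperature; enzyme-free buffer wells were negative controls.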
TDP1 block: blocks human tyrosyl-DNA phosphodiesterase 1; Potency, µM (series often up to 130 µM), most hits filed as inhibitors; 350,000 compounds, 0.28% hits; Q9NUW8; AID 485290; recombinant TDP1, AlphaScreen DNA substrate cleavage; further: nearly all actives have a fitted effect of over 40% in size
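AlphaScreen read-out: signal falls as enzyme removes the 3' tyrosine-FITC from a 5'-biotinylated DNA oligo (15 nM, 5 min, RT). Enzyme was E. coli-made recombinant Tdp1 at 1 nM, exposed to compound for 15 min beforehand; beads 10 ug/ml, 10 min.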
Pol beta inh: DNA polymerase beta (human) inhibition. Pol beta primer extension/strand displacement, fluorescence kinetic. 340,000 compounds, 1.3% hits. P06746. Potency, µM (highest dose often 114 µM), actives largely listed as inhibitors
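Reaction started by 50 nM substrate onto compound-treated Pol beta (10 nM, 15 min preincubation, room temperature); plates read at 0 min and 10 min. Normalized concentration-effect data fitted by four-parameter Hill equation.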
Pol eta inh: inhibitors of human DNA polymerase eta; Q9Y253; recombinant Pol eta, fluorescent DNA replication assay; Potency, µM (top dose mostly 114 µM), usual class: inhibitors; 390,000 compounds, 1.2% hits; AID 588591
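Pol eta (10 nM) was preincubated with compounds for 15 min at room temperature, after which fluorescent replication substrate (50 nM final) was added to start the reaction. Fluorescence was read kinetically at 0 and 10 min.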
Pol kappa inh: blocks human DNA polymerase kappa activity; Q9UBT6; purified Pol kappa, fluorescent DNA synthesis assay, 10 min; Potency, µM (titrated, usually from 107 µM), hits mostly inhibitors; 400,000 compounds, 0.53% hits
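50 nM final substrate added after 15 min RT preincubation of 10 nM Pol kappa with compound; fluorescence read at 0 and 10 min.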
FEN1 inh: inhibitors of human flap endonuclease 1 | AID 588795 | P39748 | Recombinant FEN1 flap cleavage, fluorescence, 15 min | 390,000 compounds, 0.35% hits | Potency, µM (series often up to 114 µM), actives largely listed as inhibitors; further: nearly all actives have a fitted effect of over 65% in size
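Read-out was taken twice, immediately and after 15 min, following addition of 50 nM substrate to 10 nM FEN1 that had sat with test compound for 15 min at room temperature. Curves came from a four-parameter Hill model.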
Large screens that a line does not name were inactive. The call rests on the fitted dose curve; in most records, active means well fitted curve in the direction sought with a large enough effect; inconclusive means small, poorly fitted or top-dose-only effect, or another doubt; inactive means no such curve, though single readings can be large; an effect the other way counts as inactive or inconclusive.

CCOCCc1nnc(NC(=O)Cc2ccc(Br)cc2)s1	Pol beta inh 89µM
COc1ccccc1CSc1nc2n(n1)C(c1ccccc1)C(C(=O)Nc1ccc(C)cc1)=C(C)N2 (stereo unspecified)	none
COc1ccc2c(c1)c(CC(=O)NCc1cc([N+](=O)[O-])ccc1O)c(C)n2C(=O)c1ccc(Cl)cc1	POLI inh inconclusive, Pol beta inh 39.8µM, Pol eta inh 44.7µM
COc1ccc(C(C)=O)cc1CC(=O)Nc1cccc(S(=O)(=O)N2CCOCC2)c1	none (no result: Pol beta inh)
CCc1cc2c(=O)c(-c3nc4ccccc4n3C)c(COCC(=O)O)oc2cc1O	none
COc1cc2oc(-c3ccccc3)cc(=O)c2cc1O	none (no result: POLI inh, Pol beta inh, Pol eta inh, FEN1 inh)
Cc1ccccc1CCNC(=O)c1ccc(Cn2c(=O)c3cccn3c3cccnc32)cc1	POLI inh inconclusive, Pol beta inh inconclusive, Pol eta inh 89.1µM
O=C(Cc1cccs1)N/N=C/c1ccco1	Pol eta inh inconclusive
O=C(C[n+]1cccc2cc(Cl)ccc21)c1ccc2c(c1)CCCC2	none (no result: TDP1 block, Pol beta inh, Pol eta inh)
CO/N=C(\C(=O)N[C@@H]1C(=O)N2C(C(=O)O)=C(COC(N)=O)CS[C@H]12)c1ccco1	POLI inh 40µM, TDP1 block inconclusive, Pol beta inh inconclusive, Pol eta inh 2.5µM, Pol kappa inh inconclusive
O=c1[nH]c(S)c(/C=C2\C=Nc3ccccc32)s1	Pol eta inh 40µM
CCC(CC)C(=O)Nc1ccc2nc(SCC(=O)N3c4ccccc4CC3C)sc2c1 (stereo unspecified)	none
COc1cc(OC)cc(C(=O)NNC(=O)c2ccccn2)c1	none
O=C(CCCCCn1c(=S)[nH]c2cc3c(cc2c1=O)OCO3)N1CCN(C(=O)c2ccco2)CC1	POLI inh 28µM, Pol beta inh inconclusive, Pol eta inh inconclusive (no result: TDP1 block)
Oc1ccc(/C=C/c2ccccc2)c2cccnc12	none (no result: POLI inh, Pol beta inh, Pol eta inh, Pol kappa inh, FEN1 inh)
O=c1cc(-c2c(O)c3ccccc3n(Cc3ccccc3)c2=O)[nH][nH]1	POLI inh inconclusive, Pol beta inh 8.9µM, Pol eta inh inconclusive, Pol kappa inh 79µM, FEN1 inh inconclusive
COc1ccc(CCN2C(=O)CC(C(N)=O)SC2=Nc2ccccc2)cc1 (stereo unspecified)	POLI inh 79µM, Pol beta inh inconclusive, Pol eta inh inconclusive (no result: TDP1 block)
Cc1ccc(OCC(=O)N/N=C/C=C/c2ccco2)c(Br)c1	POLI inh 50µM, Pol kappa inh 79µM
CCc1ccc(NC(=O)CN2C(=O)C(c3ccc(C)cc3)=NC23CCCCC3)cc1	none (no result: Pol eta inh)
Cc1ccc(NS(=O)(=O)c2ccc3c(c2)CCC(C)(C)O3)cc1C	none (no result: POLI inh, Pol beta inh, Pol eta inh, Pol kappa inh, FEN1 inh)
O=S1(=O)N=C(Oc2ccc3ccccc3c2)c2ccccc21	none (no result: POLI inh, Pol beta inh, Pol eta inh, Pol kappa inh, FEN1 inh)
C/C(=N\NC(=O)c1cc2ccccc2cc1O)c1ccc(C)o1	POLI inh inconclusive, Pol beta inh 79µM
O=C(C[N+]1(CCO)CCOCC1)c1cccc2ccccc12	none (no result: TDP1 block, Pol beta inh, Pol eta inh)
CCCCN1CCCc2cc(CN(CCCN3CCOCC3)C(=O)Nc3ccc(CC)cc3)ccc21	none
O=C(CCCCCn1c(=S)[nH]c2cc3c(cc2c1=O)OCO3)N1CCN(Cc2ccccc2)CC1	none
COc1cc(C)c(Cl)cc1S(=O)(=O)n1cnc2ccccc21	Pol beta inh 89.1µM
Cc1ccc(NC(=O)NC(=O)N(C(C)C)S(=O)(=O)c2ccc(C)cc2)cc1	Pol beta inh 89µM
Cc1ccccc1-n1nc2c(c1NC(=O)c1c(-c3ccccc3Cl)noc1C)CSC2	POLI inh 79.4µM, FEN1 inh inconclusive
CC1(C)CC2CC(C)(CN2C(=O)COC(=O)c2ccc(O)cc2O)C1 (stereo unspecified)	POLI inh inconclusive, TDP1 block 7.9µM, Pol eta inh inconclusive (no result: Pol beta inh)
COc1cccc(CNC(=O)C2CCN(C(=O)N3CCOc4ccc(Cl)cc43)CC2)c1OC	none
O=C(N/N=C/c1cccnc1)c1cc2c(ccc3ccccc32)o1	POLI inh inconclusive, Pol beta inh 11µM, Pol eta inh inconclusive, FEN1 inh inconclusive
N/C(=N\OC(=O)Cc1cccs1)c1ccccc1	Pol eta inh 16µM
COc1cc(OC)c(OC)cc1/C=C/c1cc[n+](C)c2ccccc12	POLI inh 71µM, Pol kappa inh 89µM, FEN1 inh 40µM (no result: TDP1 block, Pol beta inh, Pol eta inh)
COc1ccc(C(=O)N2CCC3(CCN(Cc4cc(C(F)(F)F)cc(C(F)(F)F)c4)CC3)CC2)cc1	none (no result: POLI inh, TDP1 block, Pol beta inh, Pol eta inh, FEN1 inh)
Cc1ccc(NC(=O)CS(=O)CC(=O)NC(C)CCc2ccco2)cc1Cl (stereo unspecified)	Pol beta inh 31.6µM, Pol eta inh inconclusive
O=C(Cc1cccs1)N/N=C/C=C\c1ccco1	POLI inh inconclusive, Pol beta inh inconclusive, Pol eta inh 50µM, Pol kappa inh inconclusive
COc1ccc(C(c2c(C)n(C)n(-c3ccccc3)c2=O)c2c(C)n(C)n(-c3ccccc3)c2=O)cc1O	none
COc1ccc(-c2nc(CSc3nnc(C)n4c3cc3oc(C)cc34)c(C)o2)cc1OC	none
O=C(COc1ccc2ccccc2c1)NNC(=O)C(=O)Nc1ccccc1	POLI inh inconclusive, Pol beta inh 40µM (no result: TDP1 block)
CO/N=C(/C(=O)N[C@@H]1C(=O)N2C(C(=O)O)=C(CSC(=O)c3ccco3)CSC12)c1csc(N)n1 (stereo partly specified)	none (no result: POLI inh, TDP1 block, Pol beta inh, Pol eta inh, FEN1 inh)
CCOc1ccccc1-c1c2cc(O)c(=O)cc-2oc2cc(O)c(O)cc12	Pol beta inh 1.6µM, Pol eta inh 28µM, Pol kappa inh 14µM, FEN1 inh 20µM (no result: POLI inh)
Cc1cc(=O)c2cc(C(=O)Nc3ccccc3)ccc2[nH]1	none
CC(C)CNC(=O)C1=CC(c2ccc3c(c2)OCO3)=NS(=O)(=O)N1C	none
CCSc1nnc(NC(=O)C2Cc3ccccc3CN2C(=O)c2ccco2)s1 (stereo unspecified)	POLI inh inconclusive, Pol beta inh 22µM, Pol eta inh 28µM, Pol kappa inh inconclusive
O=c1/c(=C\c2cc([N+](=O)[O-])cc([N+](=O)[O-])c2O)sc2nc3ccccc3n12	POLI inh inconclusive, Pol beta inh 17.8µM, Pol eta inh inconclusive, Pol kappa inh inconclusive, FEN1 inh 56.2µM
C/C(=N/NC(=O)c1cc2ccccc2cc1O)c1ccco1	POLI inh 45µM, Pol beta inh 63µM, Pol kappa inh inconclusive
O=c1c2ccccc2sc2c(CO)ccc(NCCN3CCCCC3)c12	POLI inh inconclusive, FEN1 inh 39.8µM (no result: TDP1 block, Pol beta inh)
